Sampled rows, rich in hits. Any-hit rate of the full collection: about 0.78%.
LRH-1 inv ag: inverse agonists of human LRH-1 (NR5A2). O00482. HEK293T StAR-luciferase reporter, LRH-1 transfected, 24 h. inhibition, % at 3.6 µM. actives 0.13% (n = 360,000);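 active means inhibition above the mean inhibition of all tested compounds plus 3 SD, cut at about 73% in these data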;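 further: 0% = DMSO wells and 100% = reporter-only cells lacking LRH-1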
SRC2 inh: human SRC2 (NCOA2) inhibition; inhibition, % at 9 µM; actives 0.17% (n = 370,000); HEK293 GAL4-SRC2 luciferase reporter, luminescence; Q15596;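 active means inhibition above the mean inhibition of all tested compounds plus 3 SD, set per campaign, cut at about 52% in these data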;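 further: 0% = DMSO treated cells and 100% = cells given Gossypol at 36 µM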
LMP1 NFkB inh: Epstein-Barr LMP1 NF-kappaB reporter inhibition; actives 0.69% (n = 350,000); AID 504558; LMP1-induced NF-kappaB luciferase reporter cells, luminescence; inhibition, % at 12.5 µM; in the data active means inhibition above about 41%;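 further: 0% = neutral control wells and 100% = reference inhibitor control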
NCOA3 inh: inhibitors of human steroid receptor coactivator 3 (SRC3); Q9Y6Q9; HEK293 GAL4-SRC3 luciferase reporter, luminescence; inhibition, % at 3.6 µM; actives 0.17% (n = 360,000); AID 588352;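 active means inhibition above a per-campaign cutoff, the mean of all compounds plus 3 SD, cut at about 60% in these data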;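 further: 0% = DMSO-treated cells and 100% = gossypol-treated cells at 36 µM; higher means less SRC3-driven luciferase light from the GAL4 reporter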
NCOA1 inh: human NCOA1 inhibition; HEK293 GAL4-SRC1 luciferase reporter, luminescence; inhibition, % at 3.6 µM; actives 0.12% (n = 360,000);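 active means inhibition above the campaign mean plus 3 SD, with each screening campaign given its own cutoff, cut at about 60% in these data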;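 further: 0% = DMSO treated cells and 100% = gossypol at 36 µM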
Target sequence (Q15788 whole entry, looked up, the tested form may be a part): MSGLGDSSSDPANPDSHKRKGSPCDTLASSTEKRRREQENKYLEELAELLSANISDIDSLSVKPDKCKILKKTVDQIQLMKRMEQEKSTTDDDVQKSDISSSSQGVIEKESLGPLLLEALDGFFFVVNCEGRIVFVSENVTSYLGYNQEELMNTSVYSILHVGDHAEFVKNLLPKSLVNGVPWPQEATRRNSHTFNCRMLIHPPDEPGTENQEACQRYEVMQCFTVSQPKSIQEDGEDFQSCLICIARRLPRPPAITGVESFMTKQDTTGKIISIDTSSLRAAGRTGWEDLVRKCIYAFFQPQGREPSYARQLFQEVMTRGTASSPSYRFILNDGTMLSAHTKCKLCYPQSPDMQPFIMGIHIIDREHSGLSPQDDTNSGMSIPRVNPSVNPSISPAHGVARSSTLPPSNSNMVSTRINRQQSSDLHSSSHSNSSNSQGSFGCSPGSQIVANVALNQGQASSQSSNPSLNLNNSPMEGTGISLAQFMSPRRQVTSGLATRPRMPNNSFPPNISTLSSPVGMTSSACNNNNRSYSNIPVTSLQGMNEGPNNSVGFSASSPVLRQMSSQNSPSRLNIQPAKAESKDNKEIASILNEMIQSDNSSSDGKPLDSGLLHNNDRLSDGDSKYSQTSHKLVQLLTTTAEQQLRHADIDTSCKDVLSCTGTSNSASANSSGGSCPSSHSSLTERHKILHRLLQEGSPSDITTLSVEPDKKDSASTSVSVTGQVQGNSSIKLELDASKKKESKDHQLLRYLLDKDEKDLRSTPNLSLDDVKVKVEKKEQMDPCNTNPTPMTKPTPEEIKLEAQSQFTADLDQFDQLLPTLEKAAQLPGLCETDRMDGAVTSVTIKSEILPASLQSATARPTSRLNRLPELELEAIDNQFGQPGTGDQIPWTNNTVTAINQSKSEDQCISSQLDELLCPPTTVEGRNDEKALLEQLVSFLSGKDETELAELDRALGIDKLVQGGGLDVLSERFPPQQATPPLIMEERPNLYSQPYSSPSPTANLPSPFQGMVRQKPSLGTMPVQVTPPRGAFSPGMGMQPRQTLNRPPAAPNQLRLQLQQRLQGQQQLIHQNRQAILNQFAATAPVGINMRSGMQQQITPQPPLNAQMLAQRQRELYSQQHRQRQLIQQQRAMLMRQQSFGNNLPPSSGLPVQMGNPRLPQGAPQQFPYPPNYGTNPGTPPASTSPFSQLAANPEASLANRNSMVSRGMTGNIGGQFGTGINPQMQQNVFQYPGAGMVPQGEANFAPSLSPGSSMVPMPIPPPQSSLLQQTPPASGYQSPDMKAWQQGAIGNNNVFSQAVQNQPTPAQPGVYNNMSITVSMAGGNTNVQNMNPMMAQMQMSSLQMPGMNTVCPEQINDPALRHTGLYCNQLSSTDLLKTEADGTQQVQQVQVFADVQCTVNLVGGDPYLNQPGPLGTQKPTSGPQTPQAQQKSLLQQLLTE
Numbers without * were called inactive; / = not tested or not shown.

SMILES | LRH-1 inv ag | SRC2 inh | LMP1 NFkB inh | NCOA3 inh | NCOA1 inh
CCn1c(=O)c2c(cnn2C)c2ccccc21 | -8.1 | 46.2 | 46.7* | 41.7 | 55.9
CC1(C)Cc2nc3sc4c(SCC(=O)NCc5ccccc5)ncnc4c3cc2CO1 | -44.5 | -30.7 | 12.7 | -89.9 | -77.8
COc1ccc(S[C@]2(C(=O)N(C)C)CC(=O)N(C(=O)Nc3ccc(C)c(Cl)c3)[C@@H]2c2ccc(OC)cc2)cc1 | / | 3.9 | / | / | /
O=C(N/N=C\c1c(O)ccc2ccccc12)c1ccc(O)cc1 | 7.3 | 5.3 | 35.5 | 19.7 | 19.5
CC(=NNC(=S)N1CCC1)c1ccccn1 | 4.4 | -83.8 | 50.3* | 11.2 | 21.7
COc1cc(OC)cc(C(=O)N[C@H](C(=O)OCC(=O)c2ccc(C)c([N+](=O)[O-])c2)C(C)C)c1 | -33.5 | 14.6 | 84.1* | -0.2 | -5.5
Clc1ccc(-c2ccnc(Oc3cc(Cl)ccc3Cl)n2)cc1 | 10.2 | -8.2 | 3.9 | -0.2 | 3.0
C/C(=N\NC(=O)c1ccc(Cl)cc1)c1ccccn1 | -26.2 | -44.3 | 33.2 | -38.9 | -15.1
CC(=NNC(=S)N1CCCC1)c1ccccn1 | 28.1 | -35.0 | 57.2* | 34.2 | 42.9
CC(C)(C)C(=O)Nc1nnc(SCC(=O)Nc2ccc3c(c2)OCO3)s1 | -15.2 | 3.6 | 46.3* | 3.6 | -7.6
CCCc1sc(N/N=C/c2ccccn2)nc1-c1ccc(Br)cc1 | -25.7 | -41.1 | 59.0* | 2.2 | -28.4
CCCCCc1ccc(OCCC[n+]2ccccc2)c(CCCCC)c1 | 59.3 | 5.0 | 24.9 | 66.1* | 34.4
O=C(Nc1cc(C(F)(F)F)cc(C(F)(F)F)c1)Nc1cnn(-c2ccc([N+](=O)[O-])cc2)c1C(F)(F)F | 4.4 | -9.2 | 57.1* | 9.3 | -14.4
COc1ccc(N2CCN(c3ncnc4c3[nH]c3ccccc34)CC2)cc1 | 37.9 | 21.5 | 47.6* | 32.0 | 29.6
O=C(C1CC(=O)N(c2ccc3c(c2)OCCO3)C1)N1CCN(S(=O)(=O)c2ccc(F)cc2)CC1 (configuration not stated) | -10.3 | -15.5 | 53.2* | 9.9 | -7.2
CC(C)C(=O)OCCCN1C(=O)CCC12CCC(c1ccccc1)CC2 (configuration not stated) | / | -17.5 | / | / | /
COc1ccccc1N1CCN(CCCCN2C(=O)C3CCCN3C2=O)CC1 (configuration not stated) | -20.6 | 5.7 | 1.0 | 1.5 | -7.6
CCn1c2ccccc2c2cc(NC(=O)CSc3nnc(-c4ccccc4)n3Cc3ccco3)ccc21 | / | 3.1 | / | / | /
COCCN(C(=O)CCl)C(C(=O)NC1CCCCC1)c1ccccc1C (configuration not stated) | 27.7 | 53.8* | 9.1 | 59.4 | 21.6
c1ccn(-c2ccc(-c3noc(CCc4ccncc4)n3)cc2)c1 | / | 10.8 | / | / | /
O=C(/C=C\Nc1ccc2c(c1)OCO2)c1ccccn1 | -34.2 | 73.1* | 71.7* | 34.4 | 12.1
COCCCN1C(=O)[C@H](CC(=O)NCCCN2CCCC2=O)[C@]2(C(=O)OC)CCCCC=C12 | / | 6.2 | / | / | /
O=S1(=O)c2ccc(Br)cc2OC[C@H](Cc2ccccc2)N1Cc1cn(Cc2ccc(Br)cc2)nn1 | / | -4.9 | / | / | /
Cc1cnc(NC(=O)COc2ccccc2Cl)s1 | -74.5 | 34.3 | 65.6* | -11.6 | -28.7
O=C(O)/C=C/c1ccc(S(=O)(=O)Nc2ccc(OCc3ccccc3)cc2)cc1 | -5.5 | 29.9 | -4.1 | 0.6 | -9.4
SMILES | LRH-1 inv ag | SRC2 inh | LMP1 NFkB inh | NCOA3 inh | NCOA1 inh
O=C(O)c1cccc(-c2noc(-c3cccc(Cl)c3)n2)c1 | -137.3 | -53.0 | 79.6* | -118.8 | -107.1
COc1ccc(OC)c(/C=N\NC(=O)c2ccc(-c3ccccc3)cc2)c1 | 25.0 | 7.9 | 5.8 | -4.2 | 5.0
O=C(NCCc1ccccc1)c1ccccc1Cl | -111.3 | -10.1 | 45.6* | -96.5 | -78.0
Cc1cc(C(=O)CN2C(=O)c3ccccc3C2=O)c(C)n1Cc1cccs1 | -76.5 | 19.8 | 50.4* | -51.8 | -61.9
CCOC(=O)N1CCN(C(=O)c2ccc3c(c2)sc2nc(-c4ccc(OC)cc4)cn23)CC1 | 5.6 | -5.6 | -7.1 | -5.8 | -17.8
Cc1nc(N)nc(N)c1/C=C/C(C)(C)c1ccc(Cl)cc1 | 44.9 | 22.4 | 45.7* | 48.9 | 70.0*
CCN(CC)C(=O)CC[C@H]1CC[C@]2(CCCN(c3ccccc3)C2)O1 | / | 24.8 | / | / | /
CN1CCN(Cc2cc(COCc3ccccc3)c3cccnc3c2O)CC1 | 5.4 | 26.1 | 57.6* | 49.0 | 13.5
Cc1ccc(C(=O)Nc2cc3ccccc3oc2=O)cc1 | -56.5 | 4.1 | 79.3* | 28.0 | -5.1
O=C(NCc1ccccc1)c1cccc(COc2ccc3c(c2)CCC3)c1 | -259.8 | -67.2 | 57.7* | -88.9 | -147.6
O=C(CSCC(=O)Nc1ccccc1)N/N=C/c1c(O)ccc2ccccc12 | 58.5 | 40.9 | 51.4* | 58.5 | 32.9
Cc1oc2c(c1C(=O)c1ccccc1)C(=O)C(=O)c1ccccc1-2 | 15.8 | 62.5* | 94.2* | -39.1 | -15.6
O=C(CN1C(=O)CCOc2ccccc21)Nc1ccc(Cl)c(S(=O)(=O)N2CCOCC2)c1 | 1.7 | 13.1 | 42.2* | 15.7 | -5.7
COc1ccc(NC(=O)N(CCN2CCCC2)Cc2cc3cc(OC)c(OC)cc3[nH]c2=O)cc1 | 5.4 | -40.4 | 43.7* | 8.1 | 2.8
O=C(O)c1ccccc1C(=O)NCCc1ccc(Cl)cc1 | -7.8 | 11.9 | 1.6 | 1.8 | 9.4
CCCCCc1ccc(-c2ccc(/C=C/C(=O)O)cc2)nc1 | -92.2 | 34.7 | 43.2* | 6.3 | -47.5
COc1cc(/C=C2/SC(=S)N(Cc3ccccc3)C2=O)ccc1OCC(=O)O | -9.0 | 2.3 | 46.9* | -7.0 | -4.4
CCOc1cc(C=NN2CCCCCC2)ccc1O | 37.9 | -5.7 | -7.3 | -15.6 | -41.3
N#Cc1ccccc1NCCCN1CCC(C(O)(c2ccccc2)c2ccccc2)CC1 | / | 4.8 | / | / | /
COC(=O)c1nn(-c2ccc3c(c2)OCO3)cc1O | -95.2 | -46.5 | -12.6 | -46.0 | -89.4
CCOC(=O)C(=CNc1ccc(N2CCOCC2)cc1)C(=O)OCC | 7.8 | -1.5 | 11.4 | 13.5 | 5.8
CCNc1ccc(Br)cc(C(=O)/C=C/c2c(Cl)cccc2Cl)c1=O | 0.8 | / | 61.1* | 23.1 | -19.0
O=C(NC1CCCCCC1)c1c2c(nc3ccccc13)CCN(Cc1ccccc1)C2 | 15.5 | 5.3 | -7.9 | 10.7 | 6.7
CCC(=O)NNC(=O)CSc1nnc(-c2ccccc2)c(-c2ccccc2)n1 | 0.9 | 1.0 | 85.1* | -3.0 | -14.8
CCn1c(=O)n(CC(=O)N2CCCN(Cc3ccccc3)CC2)c(=O)c2ccccc21 | / | -0.6 | / | / | /

High-throughput results from PubChem BioAssay.
